Screening results (PubChem BioAssay)
The list is not random: actives were taken first. Their share in the collection is about 13%.
CHOP inh = CHOP inhibition in unfolded protein response; CHO-K1 CHOP-promoter luciferase, tunicamycin-induced, 15-18 h; inhibition, % at 10 µM; AID 2732; 220,000 tested, 3.8% active;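 active = compounds that reduced the stress-induced luciferase reporter signal by more than about 70% of percent inhibition, limit read from the data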
WT yeast gro inh = growth inhibition of WT yeast, mitochondrial fusion screen; mitochondrial fusion phenotypic screen, WT strain; inhibition, % at 10 µM; 190,000 tested, 2.1% active; AID 1362; in the data active = inhibition above about 58%; tested in S. cerevisiae
RAM network inh = blocks the yeast RAM network; S. cerevisiae dse1pr::URA3 reporter, 5-FOA growth OD615, 2 d; analog-sensitive cbk1-as2 kinase mutant strain; inhibition, % at 50 µM; 190,000 tested, 1.8% active; AID 868;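 active = inhibition above a set limit, 3 SD over mean compound inhibition, cut at about 8.4% in these data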;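 also: inhibition rescues growth on 5-FOA so higher OD means more RAM inhibition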
L major viab = reduces viability of Leishmania major promastigotes | resazurin fluorescence viability | inhibition, % at 10 µM | 200,000 tested, 9% active | AID 1063; in the data active = inhibition above about 50%;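 also: promastigotes grown with compound for 44 hours at 28 °C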
Of the large screens only hits and unclear results are named; the others gave an inactive call; ! = not active in a repeat.

COc1ccc(OC)c(S(=O)(=O)Nc2ccccc2C)c1	none
COc1ccc(CCN(Cc2cc3cccc(C)c3n3nnnc23)C(=O)c2ccncc2)cc1OC	none
CC12CCC(C(=O)N(CSC(=S)N/N=C\c3ccccc3O)C1=O)C2(C)C (configuration not stated)	L major viab 85
On1nnc2ccc3ccccc3c21	none
CC(C)(C)NC(=O)NC(=O)COC(=O)c1cccc(OC(F)F)c1	none
Cc1ccc(N(CC(=O)NCCc2ccc(F)cc2)S(=O)(=O)c2ccc(Cl)c([N+](=O)[O-])c2)c(C)c1	L major viab 54
CCCCNC(=O)c1ccc(N2CCC3(CC2)OCCO3)c([N+](=O)[O-])c1	L major viab 59.5
O=C1c2ccc(Oc3cccc([N+](=O)[O-])c3)cc2C(=O)N1c1ccccn1	none
COc1ccc(CNC(=O)c2c([S-])n(-c3ccc(C)cc3)c3cccc[n+]23)cc1	none
CN(C)S(=O)(=O)c1cccc(NC(=O)Cc2ccc(Cl)cc2)c1	L major viab 67
COCCn1c(C(=O)N2CCCC2)cc2c1C[C@H]1CN(C(=O)c3ccccc3)[C@@](Cc3ccc(F)cc3)(C(=O)OC)[C@@H]21	none
CC(C)c1nc(N2CCOCC2)c(C#N)c2c1CCCC2	WT yeast gro inh 74
CC1(C)CC(O)(CCNCc2ccc3c(c2)OCO3)CCO1 (configuration not stated)	L major viab 83
CC(=O)c1c(C(C)=O)c(C)n(-c2nc(-c3ccc(C)c(C)c3)c(C)s2)c1C	CHOP inh 76
COC(=O)CN1C2=NCCCN2c2ccccc21	none
COC(=O)CCCCCCCC(=O)Nc1nnc(C(F)(F)F)s1	none (no result: WT yeast gro inh, RAM network inh, L major viab)
O=C(NNS(=O)(=O)c1ccc(F)c(Cl)c1)c1cccc(S(=O)(=O)N2CCOCC2)c1	none
CN(C)CCCN(C(=O)COc1ccccc1)c1nc2ccc(Cl)cc2s1	none
COCCn1c(=NC(=O)CSC(C)=O)sc2cc(F)ccc21	none
COc1cccc(-n2nc(-c3ccnn3-c3ccc(F)cc3)c(=O)n(C)c2=O)c1	L major viab 52
CCOc1ccc(-n2c(Cc3ccccc3)nnc2SCc2c(C)noc2C)cc1	none
CC(=O)N1CCN(Cc2nc3cc(NC(=O)Nc4ccccc4)ccc3n2C)CC1	none
CC(C)C(NS(=O)(=O)c1cccc2nsnc12)C(=O)NCc1ccc2c(c1)OCO2 (configuration not stated)	L major viab 100.0
Cc1ccc(C)c(N2CCN(C(=O)C(Cc3ccccc3)n3cccc3)CC2)c1 (configuration not stated)	WT yeast gro inh 62
COCCN=c1scc(-c2ccco2)n1/N=C/c1ccc(O)c(O)c1O	none
CC1CCN(CCC(=O)Nc2ccc3c(c2)CCC3)CC1	L major viab 84
CCSC1=N/C(=C\C=C2/Oc3ccccc3N2CC)C(=O)S1	none (no result: WT yeast gro inh, RAM network inh, L major viab)
CN(C1CCCCC1)S(=O)(=O)c1cccc(C(=O)OCC(=O)NC2CCCc3ccccc32)c1 (configuration not stated)	none
Cn1nnnc1SCc1nc2ccccc2s1	none
CC(C)NS(=O)(=O)c1ccc(OCC(=O)NCc2ccc3c(c2)OCO3)c(Cl)c1	none
COC(=O)C1=C(C)N(C)C(=S)NC1c1ccc(OC)cc1OC (configuration not stated)	none
CC1(C(=O)NCc2ccc(Cl)c(Cl)c2)Oc2cccnc2NC1=O (configuration not stated)	none
O=C(CCc1ccc(S(=O)(=O)NC2CCCCC2)cc1)N(Cc1ccccc1)Cc1ccccc1	RAM network inh 11
CC(=O)c1ccc(N2CCN(C(=O)Nc3cccc(F)c3)CC2)cc1	none
O=C(CSCc1ccccc1)N1CCN(Cc2ccc3c(c2)OCO3)CC1	L major viab 99
Cc1ccccc1C(=O)Nc1cccc(NC(=S)NC(=O)c2cccs2)c1	none
COc1ccc(/C=N/NC(=O)c2ccc(N(C)S(=O)(=O)c3ccccc3)cc2)cc1OC	L major viab 67
CC1NC(C)(C)Cc2c1ccc1ccccc21 (configuration not stated)	none
O=c1c2ccccc2cnn1-c1nc2ccccc2[nH]1	CHOP inh 92.8, WT yeast gro inh 86.0
Cc1cc2ncn(C(=O)c3c(-c4ccccc4)noc3C)c2cc1C	CHOP inh 72
O=C(Nc1ccc(NC(=O)c2ccccc2O)cc1)Nc1ccc(F)cc1F	CHOP inh 71 (no result: WT yeast gro inh, RAM network inh, L major viab)
O=C1NC(=S)S/C1=C\c1ccc(SCc2ccco2)o1	WT yeast gro inh 69
Cn1c(CSCc2ccccc2)n[nH]c1=S	none
COc1cccc(-c2nc(-c3ccccn3)no2)c1	WT yeast gro inh 79
Cn1nnnc1-c1cc(Br)ccc1NC(=O)c1ccccc1	CHOP inh 76.5
O=C(Cn1c(C(=O)NCC2CCCO2)cc2sccc21)c1ccccc1 (configuration not stated)	none
N#CC1=C(N)Oc2ccc3ccccc3c2C1c1cccnc1 (configuration not stated)	L major viab 88
N#Cc1ccccc1NC(=O)C1SC(=Nc2ccccc2)C(C(=O)Nc2ccc(Cl)cc2)=C1N (configuration not stated)	CHOP inh 100
CC(C)C[C@H](NC(=O)c1nc[nH]c1C(=O)NC1CCN(C(=O)OC(C)(C)C)CC1)C(=O)OCc1ccccc1	L major viab 51
CCCCCOc1ccc(Cl)cc1CN1CCOCC1	L major viab 79.6
CCOC(=O)c1sc(NC(=O)CSc2nc(C)cc(-c3ccccc3)n2)c(C#N)c1C	none
CC(C#N)(Nc1ccc(Cl)cc1)c1cccnc1 (configuration not stated)	L major viab 70.2
COc1ccccc1NC(=O)Nc1nn(C)c2cccc(OC)c12	none (no result: WT yeast gro inh, RAM network inh, L major viab)
O=C(Nc1nnc(C2CC2)o1)c1ccc(S(=O)(=O)N2CCc3ccccc3C2)cc1	WT yeast gro inh 63.8
N#CCSc1nc2c(cc1C#N)CCCCCC2	none
CCC1(CC)NC(=O)N(CC(=O)OCC(=O)Nc2sccc2C#N)C1=O	none
COc1cc(/C=C/C(=O)NCc2nc3ccccc3[nH]2)cc(OC)c1OC	none (no result: WT yeast gro inh, RAM network inh, L major viab)
COc1cc(NC(=O)C2=C(N3CCOCC3)/C(=C\c3ccc(Br)cc3)CC2)cc(OC)c1OC	none
COc1ccc(-c2nnc(NC(=O)c3ccc(S(=O)(=O)N4CCc5ccccc5C4)cc3)o2)cc1	CHOP inh 71.1, L major viab 99.5
CCOc1ccc(NC(=S)NC(C)CCc2ccccc2)cc1 (configuration not stated)	WT yeast gro inh 61
CCOC(=O)c1sc(/N=C/c2c(C)[nH]n(-c3ccccc3)c2=O)c(C#N)c1C	WT yeast gro inh 77
C=CCNC(=O)c1ccccc1NC(=O)Cc1ccccc1[N+](=O)[O-]	none
COc1ccc(/C(C)=N/Nc2ccc(C(=O)O)cc2)cc1OC	L major viab 51.2
Cc1cccc2c1N(CCOc1ccccc1Cl)C(=O)C2=O	L major viab 66.5
CN=C(C)/C(C(=O)OC)=C(/O)c1ccc(Cl)cc1Cl	none (no result: WT yeast gro inh, RAM network inh, L major viab)
CCSc1nnc(-c2cnn(-c3ccccc3)c2-n2cccc2)n1C	none
Cc1ccccc1NC(=O)c1snc2c(=O)[nH]cnc12	none
C=CCC(=O)OCC(=O)Nc1ccc(Oc2ccccc2)cc1	L major viab 96.6 (no result: CHOP inh, RAM network inh)
Cc1cccc(NC(=O)c2nc[nH]c2C(=O)Nc2cccc(C)c2)c1	CHOP inh 87
CCc1ccc(-c2nc(CS(=O)CC(=O)O)c(C)o2)cc1 (configuration not stated)	none (no result: WT yeast gro inh, RAM network inh, L major viab)
